Screens as filed in PubChem.
MCF10A rereplic = inducers of DNA re-replication in MCF 10A breast cells | MCF 10A DNA re-replication, Hoechst nuclear intensity, 48 h | Potency, µM (highest dose often 46.1 µM), without a hit: at the highest dose activity, positive = re-replication, hits mostly activators | actives 2.9% (n = 350,000); also: % of control where 0% means no effect; nearly all actives have a fitted effect of over 50% in size
ELG1 DNA repair = ELG1-dependent DNA repair inhibition. actives 2.3% (n = 330,000). AID 504467. HEK293T ELG1-luciferase reporter, luminescence, 16 h; DNA damage induced by 5-fluorouridine. Potency, µM (doses to about 46.1 µM), without a hit: at the highest dose activity change, negative = inhibition, usual class: inhibitors; also: % is scaled to controls: 0 for no effect and ±100 for the full control effect; nearly all actives have a fitted effect of over 55% in size
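Quantitative HTS, concentration-response format. 2,000 cells/well co-treated with 5-fluorouridine and compound, 16 hr in 5% CO2 at 37 °C; ONE-Glo luminescence read after 30 min.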
SW480 rereplic = DNA re-replication induction in SW480 cells; SW480 DNA re-replication, Hoechst DNA content imaging, 48 h; Potency, µM (titrated, usually from 46.1 µM), for inactives: top-dose re-replication activation, most hits filed as activators; actives 1.8% (n = 340,000); AID 624297; also: % of control where 0% means no effect; nearly all actives have a fitted effect of over 55% in size
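Per well, 250 cells were exposed to pinned compound for 48 hr. Nuclear DNA was visualised with Hoechst (40 min, 37 C) and total object intensity recorded by fluorescence scanning.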
KB-3-1 cytotox = KB-3-1 parental cell cytotoxicity. KB-3-1 viability, CellTiter-Glo ATP luminescence, 72 h. Potency, µM (highest dose often 46.1 µM), most hits filed as cytotoxic. actives 1.4% (n = 400,000). AID 1347075; also: % is scaled to controls: 0 for no effect and ±100 for the full control effect; nearly all actives have a fitted effect of over 60% in size
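Multi-concentration cytotoxicity screen in KB-3-1 cells grown in DMEM lacking phenol red with 10% FBS. After 72 h at 37 °C with compound, ATP-dependent luminescence was recorded.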
KB-V1 cytotox = kills drug-selected multidrug resistant KB-V1 cells. Potency, µM (top dose mostly 46.1 µM), hits mostly cytotoxic. KB-V1 MDR cells viability, CellTiter-Glo, 72 h. actives 3.4% (n = 400,000); also: % is scaled to controls: 0 for no effect and ±100 for the full control effect; nearly all actives have a fitted effect of over 60% in size
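Cytotoxicity toward P-gp-expressing KB-V1 cells was determined as loss of CellTiter-Glo luminescence after 72 h at 37 degrees C. Compounds were tested in quantitative HTS format across a concentration range, with curves fitted to normalized data.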
* hit, by the source's call; i = inactive; u = inconclusive; x = no result given; [ ] = dose if it differs, or a comment. Shown are actives, neighbours in structure and some others; about 8.1% of the full set was active somewhere. Calls follow the shape of the dose curve; as a rule, active = well fitted curve in the direction sought with a large enough effect; inconclusive = small, poorly fitted or top-dose-only effect, or another doubt; inactive = no such curve, though single readings can be large; an effect the other way counts as inactive or inconclusive. Potency is read from the fitted curve at half-maximal effect.

SMILES	MCF10A rereplic	ELG1 DNA repair	SW480 rereplic	KB-3-1 cytotox	KB-V1 cytotox
CCOc1ccc(NC(=O)c2nc(S(=O)(=O)Cc3ccc(F)cc3)ncc2Cl)cc1	x	x	x	i	u
CCS(=O)(=O)N1CCc2cc(C(=O)N3CCN(c4cccc(C(F)(F)F)c4)CC3)ccc21	x	x	x	16µM*	u
COc1cccc(-c2cc(C(=O)Nc3cc(OC)c(OC)c(OC)c3)on2)c1	x	x	x	9.2µM*	u
O=C(Nc1ccccc1Cl)Nc1ccnn1C1CCN(C(=O)C2CCOC2)CC1 (stereo unspecified)	x	x	x	i	i
CC1(C)Cc2nc3oc4c(=O)n(CC(=O)Nc5cccc(Cl)c5)cnc4c3cc2CO1	12%	u	18µM*	i	i
O=C(NCc1ccc2c(c1)OCO2)c1cc([N+](=O)[O-])ccc1N1CCCCC1	2.6µM*	u	5.8µM*	2.1µM*	u
COc1cccc2[nH]c3c(N4CC(C)CC(C)C4)ncnc3c12 (stereo unspecified)	x	15µM*	x	x	x
O=C(NCc1cccs1)C1CCN(c2ccc(S(=O)(=O)N3CCOCC3)cc2Cl)CC1	6.5µM*	18µM*	1.3µM*	2.3µM*	3.7µM*
CCOC(=O)c1c(-c2ccccc2)csc1NC(=O)C1CCCO1 (stereo unspecified)	-3%	-20%	2%	i	i
CC(Oc1ccccc1)C(=O)N[C@@H]1C(=O)N2C(C(=O)O)C(C)(C)S[C@H]12 (stereo partly specified)	x	x	x	i	i
CCCOc1ccccc1C(=O)N1CCNC(=O)C1CC(=O)OC(C)C (stereo unspecified)	-6%	7%	-9%	i	u
Cc1nc2c(OCc3ccc(C(F)(F)F)cc3)cccn2c1N(C)CC1CC1	x	x	x	i	i
COc1ccc(/C(N)=N/OC(=O)N2CCOCC2)cc1	21µM*	-2%	u	i	i
COc1ccc(C2=CC(c3ccccc3Cl)n3nc(-c4ccc(C)cc4)nc3N2)cc1 (stereo unspecified)	x	x	x	i	i
COc1cc(S(=O)(=O)n2c(C)nc3ccccc32)ccc1F	28%	-1%	u	u	i
CN(c1ccccc1)S(=O)(=O)c1ccc(Cl)c(C(=O)Nc2ccccc2N2CCOCC2)c1	21%	u	-2%	u	u
COc1ccc(C(CNC(=O)c2cccc(S(=O)(=O)Nc3ccc(C)cc3)c2)N2CCOCC2)cc1 (stereo unspecified)	12%	-25%	1%	u	u
O=C(NCCc1ccccc1)c1cc2sccc2n1Cc1ccccc1	-3%	-5%	3%[9.22 µM]	i	i
CCCOc1nc2c(c(=O)n(C)c(=O)n2C)n1Cc1cccc2ccccc12	18%	16µM*	10%	i	5.8µM*
CCOc1cc(/C=C/C(=O)c2ccc(C)cc2)ccc1OCC(=O)N(C)C	23µM*	18µM*	u	u	15µM*
COc1cc(NC(=O)Cn2nc(C(F)(F)F)c3c2CCC3)cc(OC)c1OC	x	x	x	16µM*	i
Cc1cccc(Oc2ccccc2NC(=O)CSCC(=O)Nc2cc(C)on2)c1	19%	u	-3%	u	7.3µM*
COc1ccccc1N1CCN(C2CCN(C(=O)c3cccc(F)c3)CC2)CC1	12%	-5%	-2%	i	16µM*
O=C(CC(c1ccccc1)c1ccccc1)Nc1ccc(Cl)cn1	u	12µM*	u	u	u
CCN1CCN(Cc2cccc(Oc3ccc(Cl)cc3)c2)CC1	16µM*	-10%	16µM*	i	u
SMILES	MCF10A rereplic	ELG1 DNA repair	SW480 rereplic	KB-3-1 cytotox	KB-V1 cytotox
COc1ccc(C(=O)/C=C2/C(=O)Nc3ccccc32)cc1OC	8.2µM*	7%	u	i	i
CC1CCc2c(sc(NC(=O)CCc3nc4ccccc4c(=O)[nH]3)c2C#N)C1 (stereo unspecified)	-6%	12%	-7%	i	u
O=C(Cc1ccc(NC(=O)C2CCN(C(=O)C3CCCC3)CC2)cc1)Nc1cccc(C(=O)N2CCCCC2)c1	-30%	x	-2%	i	i
CC(C)NC(=S)NNc1ncnc2sc3c(c12)CC(C)(C)OC3	-5%	x	4%	i	i
Cc1cc(=O)n2[nH]c(-c3ccccc3)cc2n1	0%	x	-2%	i	i
CC(C)c1ccc(/C=C/c2[nH]c(=O)[nH]c(=O)c2[N+](=O)[O-])cc1	18µM*	10%	-6%	i	i
CCc1cc(C(=O)N(C)CC(=O)Nc2c(Cl)cccc2Cl)sc1C	19%	2%	3%	i	18µM*
CC(=O)N1CCOCC1c1cc(C(=O)Nc2ccccc2)no1 (stereo unspecified)	x	x	x	i	i
O=C(CN1CCCC1)NC(c1ccccc1)c1ccccc1	-2%	13%	-16%	i	i
Brc1cccc(-c2nn(-c3ccccc3)c3c2cnc2cc4c(cc23)OCO4)c1	x	x	x	i	i
CC1CCc2cc(F)cc3c2N1C(=O)C(C(=O)Nc1cnccn1)C3=O (stereo unspecified)	x	x	x	i	i
Cn1nc(C(F)(F)F)c2cc(NC(=O)OCc3ccc(C(C)(C)C)cc3)sc21	15µM*	u	15%	i	i
O=c1[nH][nH]c2c1C(c1ccc(F)cc1)OC(CCc1ccccc1)C2 (stereo unspecified)	x	x	x	i	i
Clc1ccccc1-c1nnc2sc(-c3ccc4c(c3)OCO4)nn12	u	0%	6.5µM*	21µM*	8.2µM*
COC(=O)c1ccccc1NC(=O)N1CCN(S(=O)(=O)c2ccc(Cl)cc2)CC1	u	-18%	9.2µM*	i	u
O=C(Cc1n[nH]c(=O)c2ccccc12)OCC(=O)c1ccc2c(c1)OCCO2	2.1µM*	u	4.6µM*	1.5µM*	u
CC(=O)N1CCN(S(=O)(=O)c2ccc3c(c2)OCCO3)CC1	-4%	u	-17%	u	i
COc1ccc2c(CNCc3cccs3)c(C(=O)O)n(Cc3cccc(F)c3)c2c1	x	x	x	i	i
COc1ccc(NC(=O)C(=O)NCc2ccco2)c(OC)c1	x	x	x	i	i
Cc1nn(-c2ccccc2)c(C)c1/C=N/NC(=O)CSc1nc2ccccc2c(=O)n1-c1ccc(Br)cc1	13µM*	-19%	27%	u	23µM*
Cc1cccc(NC(=O)c2sc3nc4c(cc3c2N)CN(C(C)C)CC4)c1	x	x	x	u	i
CCN1C(=O)c2cccc3c(S(=O)(=O)NCCc4c[nH]c5ccccc45)ccc1c23	10%	8%	-2%	i	i
COc1ccc(CNCCC(c2ccccc2)c2ccc3c(c2)OCO3)cc1 (stereo unspecified)	18µM*	5%	u	u	u
CCOC(=O)c1ccc2nc(NC(=O)c3ccco3)sc2c1	21µM*	u	u	i	u
CCOC(=O)C1C(=O)NC(C(=O)OCC)(C(=O)OCC)C1CC (stereo unspecified)	-9%	x	-3%	i	i
CN(C)c1ncnc2c1ncn2[C@H]1CN(Cc2ccc(-c3ccccc3)cc2)C[C@@H](CO)O1	x	x	x	i	i
CC(=O)N1c2ccc(S(=O)(=O)N3CCC(C(=O)Nc4cccc(C)c4)CC3)cc2CC1C (stereo unspecified)	-1%	29µM*	-8%	i	i
